Reference: PubChem BioAssay (EPA / NIEHS)
Calls of active or inactive are those of the source. Rule for the calls: active = hit-call score of the fitted dose curve at least 0.9, where 1 is the maximum; inactive = score below 0.9.

What was measured:
Conditions in all cases: mRNA level, 48 h; actives raise or lower the signal
[1] = read-out: ABC Transporter (ABCB11), ABCB11 (gene 8647); experiment: LTEA_HepaRG_ABCB11: Life Technologies and Expression Analysis (LTEA) Assay for ABC Transporter (ABCB11) using HepaRG (AID 2283463)
In short: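 Using HepaRG cultures held in 0.5% DMSO, chemicals were tested at half-log dilutions from 100 uM for 48 h. Induction or suppression of ABCB11 mRNA, normalized to ACTB, GAPDH and POLR2A, was fitted bidirectionally against vehicle.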

[2] = read-out: ABC Transporter (ABCC2), ABCC2 (gene 1244); experiment: LTEA_HepaRG_ABCC2: Life Technologies and Expression Analysis (LTEA) Assay for ABC Transporter (ABCC2) using HepaRG (AID 2283464)
In short: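 Endpoint is ABCC2 transcript level from qRT-PCR, normalized to three housekeeping genes and fitted bidirectionally relative to DMSO. Human HepaRG cells received test chemical for 48 h at up to 100 uM (8 points, half-log steps, 0.5% DMSO), duplicate wells.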

[3] = read-out: Broad substrate specificity ATP-binding cassette transporter ABCG2 (Homo sapiens) (UniProt Q9UNQ0); experiment: LTEA_HepaRG_ABCG2: Life Technologies and Expression Analysis (LTEA) Assay for ABC Transporter (ABCG2) using HepaRG (AID 2283465)
In short: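 Gene expression of ABCG2 in HepaRG liver cells is quantified by qRT-PCR following 48 h exposure across an eight-point series topping at 100 uM. Values come from bidirectional fitting relative to DMSO vehicle.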

[4] = read-out: Peroxisomal acyl-coenzyme A oxidase 1 (ACOX1) gene, ACOX1 (gene 51); experiment: LTEA_HepaRG_ACOX1: Life Technologies and Expression Analysis (LTEA) Assay for Peroxisomal acyl-coenzyme A oxidase 1 (ACOX1) gene using HepaRG (AID 2283467)
In short: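 Human HepaRG hepatic cultures, 48 h treatment with test chemicals up to 100 uM. ACOX1 expression read by qRT-PCR relative to 0.5% DMSO vehicle.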

[5] = read-out: Alkaline Phosphatase, Placental (ALPP) gene, ALPP (gene 250); experiment: LTEA_HepaRG_ALPP: Life Technologies and Expression Analysis (LTEA) Assay for Alkaline Phosphatase, Placental (ALPP) gene using HepaRG (AID 2283468)
In short: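 ALPP transcript level, measured by qRT-PCR and normalized to three housekeeping genes (ACTB, GAPDH, POLR2A), after 48 h dosing of differentiated HepaRG in serum-free induction medium. Top concentration 100 uM with half-log dilutions (8 points, 0.5% DMSO, duplicates); bidirectional fitting relative to DMSO.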

[6] = read-out: Bcl-2 (BAD) gene, BAD (gene 572); experiment: LTEA_HepaRG_BAD: Life Technologies and Expression Analysis (LTEA) Assay for Bcl-2 (BAD) gene using HepaRG (AID 2283469)
In short: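 Activity values reflect up- or down-regulation of BAD mRNA in human HepaRG hepatic cells treated 48 h in serum-free medium, with eight-point half-log dosing capped at 100 uM and 0.5% DMSO vehicle.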

[7] = read-out: Bcl-2 (BAX) gene, BAX (gene 581); experiment: LTEA_HepaRG_BAX: Life Technologies and Expression Analysis (LTEA) Assay for Bcl-2 (BAX) gene using HepaRG (AID 2283470)
In short: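 Human HepaRG cells treated in duplicate for 48 h across eight concentrations (max 100 uM, 0.5% DMSO); BAX expression measured by qRT-PCR.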

[8] = read-out: adenosine kinase (ADK) gene, ADK (gene 132); experiment: LTEA_HepaRG_ADK: Life Technologies and Expression Analysis (LTEA) Assay for adenosine kinase (ADK) gene using HepaRG (AID 2283471)
In short: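 Following 48 h exposure of HepaRG cells in 0.5% DMSO (top concentration 100 uM, duplicate wells), ADK mRNA induction or suppression was measured by qRT-PCR, normalised to ACTB/GAPDH/POLR2A, and fitted bidirectionally relative to vehicle.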

[9] = read-out: Alpha-fetoprotein (AFP) gene, AFP (gene 174); experiment: LTEA_HepaRG_AFP: Life Technologies and Expression Analysis (LTEA) Assay for Alpha-fetoprotein (AFP) gene using HepaRG (AID 2283472)
In short: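 Measures AFP mRNA change in HepaRG after 48 h chemical exposure (8 half-log concentrations, highest 100 uM, 0.5% DMSO). Fold change relative to DMSO, fitted in both directions.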

BCL2L11 (gene 10018) = experiment: LTEA_HepaRG_BCL2L11: Life Technologies and Expression Analysis (LTEA) Assay for Bcl-2 (BCL2L11) gene using HepaRG (AID 2283473)
In short: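 BCL2L11 transcript levels are measured by Fluidigm qRT-PCR, normalized to three housekeeping genes. HepaRG cultures were plated 48 h, then treated 48 h with test chemical (top 100 uM, half-log, 0.5% DMSO vehicle); curves were fitted bidirectionally against DMSO.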

Chain of Broad substrate specificity ATP-binding cassette transporter ABCG2 (Homo sapiens) (Q9UNQ0 whole entry, looked up): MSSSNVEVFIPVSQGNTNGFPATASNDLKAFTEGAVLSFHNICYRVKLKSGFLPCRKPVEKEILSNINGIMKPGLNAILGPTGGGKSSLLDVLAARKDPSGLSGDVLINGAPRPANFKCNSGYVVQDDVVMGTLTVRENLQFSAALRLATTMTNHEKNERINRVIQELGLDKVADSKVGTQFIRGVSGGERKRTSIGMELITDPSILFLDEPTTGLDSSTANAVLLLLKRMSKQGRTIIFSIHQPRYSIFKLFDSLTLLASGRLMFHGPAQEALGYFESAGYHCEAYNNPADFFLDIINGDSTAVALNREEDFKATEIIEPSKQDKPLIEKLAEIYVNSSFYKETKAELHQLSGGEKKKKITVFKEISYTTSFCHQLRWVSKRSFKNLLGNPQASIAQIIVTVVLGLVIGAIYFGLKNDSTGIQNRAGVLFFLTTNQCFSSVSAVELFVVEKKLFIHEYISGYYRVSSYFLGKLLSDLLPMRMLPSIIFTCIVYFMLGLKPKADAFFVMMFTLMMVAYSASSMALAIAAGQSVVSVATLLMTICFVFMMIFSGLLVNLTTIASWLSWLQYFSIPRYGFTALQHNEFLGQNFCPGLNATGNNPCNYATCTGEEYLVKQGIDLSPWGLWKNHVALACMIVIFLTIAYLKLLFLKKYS

| SMILES | outcome [1] | outcome [2] | outcome [3] | outcome [4] | outcome [5] | outcome [6] | outcome [7] | outcome [8] | outcome [9] | outcome (BCL2L11 (gene 10018)) | AC50 [2] | AC50 [4] | AC50 [7] |
| --- | --- | --- | --- | --- | --- | --- | --- | --- | --- | --- | --- | --- | --- |
| Oc1cc(Cl)c(Cl)cc1Cl | inactive | inactive | inactive | inactive | inactive | inactive | inactive | inactive | inactive | inactive | – | – | – |
| Cc1cc(C)cc(C)c1 | inactive | inactive | inactive | inactive | inactive | inactive | inactive | inactive | inactive | inactive | – | – | – |
| CCCCCCCCCCCCc1cccc(S(=O)(=O)O)c1 | inactive | – | inactive | inactive | inactive | inactive | inactive | inactive | inactive | inactive | 45 µM (active) | – | – |
| OCCN(CCO)CCO | inactive | inactive | inactive | inactive | inactive | inactive | inactive | inactive | inactive | inactive | – | – | – |
| Clc1cccc(Cl)c1Cl | inactive | inactive | inactive | inactive | inactive | inactive | inactive | inactive | inactive | inactive | – | – | – |
| COc1ccccc1N | inactive | inactive | inactive | inactive | inactive | inactive | inactive | inactive | inactive | inactive | – | – | – |
| CC(C)(C)c1ccccc1O | inactive | inactive | inactive | inactive | inactive | inactive | inactive | inactive | inactive | inactive | – | – | – |
| Oc1c(Cl)cc(Cl)cc1Cl | – | inactive | inactive | inactive | inactive | inactive | inactive | inactive | inactive | inactive | – | – | – |
| Clc1cccc(Cl)c1 | inactive | inactive | inactive | inactive | inactive | inactive | inactive | inactive | inactive | inactive | – | – | – |
| CC(C)O.CC(C)O.OCCN(CCO)CCO.OCCN(CCO)CCO.[Ti] | inactive | inactive | inactive | inactive | inactive | inactive | inactive | inactive | inactive | inactive | – | – | – |
| O=C(N[C@H]1CN2CCC1CC2)c1ccc2c(c1)OCCO2 | inactive | inactive | inactive | inactive | inactive | inactive | inactive | inactive | inactive | inactive | – | – | – |
| N#Cc1cccnc1 | inactive | inactive | inactive | inactive | inactive | inactive | inactive | inactive | inactive | inactive | – | – | – |
| O=C(O)C1(c2ccc3c(c2)OC[C@H](Cc2ccc(-c4ccccc4)cc2)[C@H]3O)CCCC1 | inactive | inactive | inactive | – | inactive | inactive | – | inactive | inactive | inactive | – | 91.7 µM (active) | 66.2 µM (active) |
| CN(C)C(=S)S | inactive | inactive | inactive | inactive | inactive | inactive | inactive | inactive | inactive | inactive | – | – | – |
